Records with an inconclusive call do not appear. Unmarked numbers belong to inactive results. Calls of active or inactive are those of the source. The call rests on the fitted dose curve; in most records, active means well fitted cell-killing curve with a large enough effect; inconclusive means small, poorly fitted or top-dose-only effect, or effect the other way; inactive means no such curve, though single readings can be large or run the other way.
Key:
[1] = Quantitative High-Throughput drug screen in 47 multiple myeloma cell lines against the NCATS MIPE library collection: MM1R_ATCC cell viability assay (AID 1918981); further: nearly all actives have a fitted effect of over 35% in size
How it was run: (§1)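 ATP-based luminescence (CellTiter-Glo, 5 min RT incubation) quantified surviving cells following two days' treatment with MIPE 4.0 agents at 37 °C, 5% CO2.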

[2] = Quantitative High-Throughput drug screen in 47 multiple myeloma cell lines against the NCATS MIPE library collection: KMS28PE_JCRB cell viability assay (AID 1918983); further: nearly all actives have a fitted effect of over 35% in size
How it was run: as §1

[3] = Quantitative High-Throughput drug screen in 47 multiple myeloma cell lines against the NCATS MIPE library collection: KMS34_JCRB cell viability assay (AID 1918985); further: nearly all actives have a fitted effect of over 40% in size
How it was run: as §1

[4] = Quantitative High-Throughput drug screen in 47 multiple myeloma cell lines against the NCATS MIPE library collection: OCIMY7_PLB cell viability assay (AID 1918987); conditions: OCI-MY7 myeloma viability, CellTiter-Glo ATP, 48 h; viability (% of DMSO): at 45.8 µM (top of the series); further: nearly all actives have a fitted effect of over 65% in size
How it was run: as §1

[5] = Quantitative High-Throughput drug screen in 47 multiple myeloma cell lines against the NCATS MIPE library collection: OCIMY5_PLB cell viability assay (AID 1918988); further: nearly all actives have a fitted effect of over 65% in size
How it was run: as §1

[6] = Quantitative High-Throughput drug screen in 47 multiple myeloma cell lines against the NCATS MIPE library collection: SKMM1_PLB cell viability assay (AID 1919863); conditions: SKMM1 myeloma viability, CellTiter-Glo ATP, 48 h; viability: stronger effect = lower value; further: nearly all actives have a fitted effect of over 35% in size
How it was run: as §1

[7] = Quantitative High-Throughput drug screen in 47 multiple myeloma cell lines against the NCATS MIPE library collection: XG6_PLB cell viability assay (AID 1919865); further: nearly all actives have a fitted effect of over 40% in size
How it was run: as §1

[8] = Quantitative High-Throughput drug screen in 47 multiple myeloma cell lines against the NCATS MIPE library collection: XG1_PLB cell viability assay (AID 1919866); further: nearly all actives have a fitted effect of over 35% in size
How it was run: as §1

[9] = Quantitative High-Throughput drug screen in 47 multiple myeloma cell lines against the NCATS MIPE library collection: VP6_DJ cell viability assay (AID 1919867); further: nearly all actives have a fitted effect of over 40% in size
How it was run: as §1

[10] = Quantitative High-Throughput drug screen in 47 multiple myeloma cell lines against the NCATS MIPE library collection: L363_DSMZ cell viability assay (AID 1918984); conditions: L363 myeloma viability, CellTiter-Glo ATP luminescence, 48 h; viability (% of control): at 45.8 µM (top of the series); further: nearly all actives have a fitted effect of over 40% in size
How it was run: as §1

[11] = Quantitative High-Throughput drug screen in 47 multiple myeloma cell lines against the NCATS MIPE library collection: U266_ATCC cell viability assay (AID 1919864); further: nearly all actives have a fitted effect of over 35% in size
How it was run: as §1

[12] = Quantitative High-Throughput drug screen in 47 multiple myeloma cell lines against the NCATS MIPE library collection: UTMC2_PLB cell viability assay (AID 1919868); conditions: CellTiter-Glo ATP luminescence, 48 h; viability (% of DMSO control): at 45.8 µM (top of the series); further: nearly all actives have a fitted effect of over 55% in size
How it was run: as §1

[13] = Quantitative High-Throughput drug screen in 47 multiple myeloma cell lines against the NCATS MIPE library collection: PE2_PLB cell viability assay (AID 1919869); further: nearly all actives have a fitted effect of over 35% in size
How it was run: as §1

[14] = Quantitative High-Throughput drug screen in 47 multiple myeloma cell lines against the NCATS MIPE library collection: RPMI8226_ATCC cell viability assay (AID 1919871); further: nearly all actives have a fitted effect of over 30% in size
How it was run: as §1

[15] = Quantitative High-Throughput drug screen in 47 multiple myeloma cell lines against the NCATS MIPE library collection: OPM2_DSMZ cell viability assay (AID 1919872); further: nearly all actives have a fitted effect of over 30% in size
How it was run: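 We plated 500 myeloma cells per well, pinned in MIPE 4.0 compounds, and incubated for 48 hours at 37C. ATP was then quantified with CellTiter-Glo, with DMSO and media-only wells defining 100% and 0%.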

[16] = Quantitative High-Throughput drug screen in 47 multiple myeloma cell lines against the NCATS MIPE library collection: KMS28BM_JCRB cell viability assay (AID 1919874); further: nearly all actives have a fitted effect of over 35% in size
How it was run: as §1

[17] = Quantitative High-Throughput drug screen in 47 multiple myeloma cell lines against the NCATS MIPE library collection: PCM6_Riken cell viability assay (AID 1919870); further: nearly all actives have a fitted effect of over 30% in size
How it was run: as §1

[18] = Quantitative High-Throughput drug screen in 47 multiple myeloma cell lines against the NCATS MIPE library collection: KMS11_JCRBsus cell viability assay (AID 1919873); further: nearly all actives have a fitted effect of over 50% in size
How it was run: as §1

[19] = Quantitative High-Throughput drug screen in 47 multiple myeloma cell lines against the NCATS MIPE library collection: OPM1_PLB cell viability assay (AID 1918989); further: nearly all actives have a fitted effect of over 40% in size
How it was run: as §1
Potency means the concentration at half of the fitted maximal effect.

SMILES: C[C@@H]1[C@H](O)[C@@H](C)C=CC=CC=CC=CC=CC=CC=C[C@H](O[C@@H]2O[C@H](C)[C@H](O)[C@H](N)[C@@H]2O)C[C@@H]2O[C@](O)(C[C@@H](O)C[C@@H](O)[C@H](O)CC[C@@H](O)C[C@@H](O)CC(=O)O[C@H]1C)C[C@H](O)[C@@H]2C(=O)O
- Potency [1]: 16.6 µM (active)
- Potency [2]: inactive
- Potency [3]: 11.8 µM (active)
- Potency [4]: 11.8 µM (active)
- Potency [5]: 4.18 µM (active)
- Potency [6]: 5.26 µM (active)
- Potency [7]: inactive
- Potency [8]: 2.96 µM (active)
- Potency [9]: 3.72 µM (active)

SMILES: CC(C)(C)c1nc(-c2cccc(NS(=O)(=O)c3c(F)cccc3F)c2F)c(-c2ccnc(N)n2)s1
- Potency [1]: 18.7 µM (active)
- Potency [2]: inactive
- Potency [10]: 16.6 µM (active)
- Potency [4]: 0.209 µM (active)
- Potency [5]: 1.32 µM (active)
- Potency [11]: 5.9 µM (active)
- Potency [7]: 2.96 µM (active)
- Potency [9]: 2.96 µM (active)
- Potency [12]: inactive
- Potency [13]: 5.9 µM (active)
- Potency [14]: 13.2 µM (active)
- Potency [15]: 3.32 µM (active)
- Potency [16]: inactive

SMILES: OC1CCC(Nc2ncc3nc(Nc4c(F)cc(F)cc4F)n([C@@H]4CCOC4)c3n2)CC1 (stereo partly specified)
- Potency [1]: 10.5 µM (active)
- Potency [2]: inactive
- Potency [10]: 5.26 µM (active)
- Potency [3]: 23.5 µM (active)
- Potency [6]: 18.7 µM (active)
- Potency [7]: 9.35 µM (active)
- Potency [8]: 13.2 µM (active)
- Potency [9]: 11.8 µM (active)
- Potency [12]: inactive
- Potency [17]: 18.7 µM (active)
- Potency [14]: inactive
- Potency [16]: inactive

SMILES: C[C@@H]1CCO[C@H]2Cn3cc(C(=O)NCc4ccc(F)cc4F)c(=O)c(O)c3C(=O)N12
- Potency [1]: 23.5 µM (active)
- Potency [2]: 23.5 µM (active)
- viability (% of control) [10]: 92.8% (active)
- Potency [5]: 20.9 µM (active)
- Potency [6]: 26.4 µM (active)
- Potency [17]: 23.5 µM (active)
- Potency [15]: inactive
- Potency [18]: 18.7 µM (active)

SMILES: Cc1ccc(NC(=O)c2ccc(CN3CCN(C)CC3)cc2)cc1Nc1nc(-c2cccnc2)cs1
- Potency [1]: 20.9 µM (active)
- Potency [2]: 16.6 µM (active)
- Potency [10]: 9.35 µM (active)
- Potency [4]: 14.8 µM (active)
- Potency [5]: 23.5 µM (active)
- Potency [19]: 9.35 µM (active)
- Potency [6]: 23.5 µM (active)
- Potency [11]: 23.5 µM (active)
- Potency [7]: 7.43 µM (active)
- Potency [8]: 13.2 µM (active)
- Potency [9]: 8.33 µM (active)
- Potency [13]: 11.8 µM (active)
- Potency [17]: 4.18 µM (active)
- Potency [14]: 18.7 µM (active)
- Potency [18]: 10.5 µM (active)
- Potency [16]: 20.9 µM (active)

SMILES: Cn1c(=O)c(Oc2ccc(F)cc2F)cc2cnc(NC3CCOCC3)nc21
- Potency [1]: 7.43 µM (active)
- Potency [2]: inactive
- Potency [3]: 1.32 µM (active)
- Potency [5]: 18.7 µM (active)
- Potency [11]: inactive
- Potency [15]: inactive
- Potency [16]: inactive

SMILES: c1ccc(CNc2nc(N3CCOc4ccccc43)nc3c2CCCC3)cc1
- Potency [1]: inactive
- Potency [2]: inactive
- Potency [10]: inactive
- Potency [4]: inactive
- Potency [19]: inactive
- Potency [11]: inactive
- Potency [7]: inactive
- Potency [8]: inactive
- Potency [17]: inactive
- Potency [16]: inactive

SMILES: COc1cc2ncnc(Nc3cc(Br)c(O)c(Br)c3)c2cc1OC
- Potency [1]: 0.0418 µM (active)
- Potency [2]: 1.48 µM (active)
- Potency [3]: 6.62 µM (active)
- Potency [4]: 0.0042 µM (active)
- Potency [5]: 0.0023 µM (active)
- Potency [6]: 0.0469 µM (active)
- Potency [7]: 0.0047 µM (active)
- Potency [8]: 0.0074 µM (active)
- Potency [9]: 0.0148 µM (active)
- Potency [12]: 0.526 µM (active)
- Potency [13]: 0.0833 µM (active)
- Potency [17]: 0.0332 µM (active)
- Potency [14]: 8.33 µM (active)
- Potency [16]: inactive

SMILES: Cn1c(=O)c(-c2c(Cl)cccc2Cl)cc2cnc(Nc3cccc(C(=O)O)c3)nc21
- Potency [1]: 9.35 µM (active)
- Potency [2]: 5.26 µM (active)
- Potency [10]: 0.59 µM (active)
- Potency [5]: 13.2 µM (active)
- Potency [19]: inactive
- Potency [6]: 2.09 µM (active)
- Potency [11]: inactive
- Potency [7]: 0.187 µM (active)
- Potency [8]: 0.296 µM (active)
- Potency [9]: 0.235 µM (active)
- viability (% of DMSO control) [12]: 127% (active)
- Potency [13]: inactive
- Potency [17]: 0.0469 µM (active)
- Potency [14]: inactive
- Potency [18]: inactive
- Potency [16]: inactive

SMILES: CN1CCc2c(n(Cc3ccc(C(=O)NO)cc3)c3ccccc23)C1
- Potency [1]: 18.7 µM (active)
- Potency [2]: 14.8 µM (active)
- Potency [3]: 16.6 µM (active)
- Potency [4]: 4.18 µM (active)
- Potency [5]: 16.6 µM (active)
- Potency [19]: 16.6 µM (active)
- Potency [6]: 5.9 µM (active)
- Potency [11]: 26.4 µM (active)
- Potency [7]: 14.8 µM (active)
- Potency [9]: 13.2 µM (active)
- Potency [13]: 20.9 µM (active)
- Potency [17]: 20.9 µM (active)
- Potency [18]: 18.7 µM (active)
- Potency [16]: 18.7 µM (active)

SMILES: Cc1ccc(C2=Nc3ccc(Cl)cc3OC2)cc1
- Potency [1]: inactive
- Potency [2]: inactive
- Potency [3]: 6.62 µM (active)
- Potency [4]: 1.32 µM (active)
- Potency [11]: 9.35 µM (active)
- Potency [7]: 7.43 µM (active)
- Potency [8]: inactive
- Potency [13]: inactive
- Potency [17]: 7.43 µM (active)
- Potency [14]: 1.87 µM (active)
- Potency [15]: inactive
- Potency [16]: inactive

SMILES: O=C(c1ccc(F)c(F)c1Nc1ccc(I)cc1F)N1CC(O)([C@H]2CCCCN2)C1
- Potency [1]: 23.5 µM (active)
- Potency [2]: 18.7 µM (active)
- Potency [10]: 1.66 µM (active)
- Potency [4]: inactive
- Potency [5]: 18.7 µM (active)
- Potency [19]: 11.8 µM (active)
- Potency [6]: 16.6 µM (active)
- Potency [11]: 23.5 µM (active)
- Potency [7]: 18.7 µM (active)
- Potency [9]: 9.35 µM (active)
- Potency [13]: 7.43 µM (active)
- Potency [17]: 16.6 µM (active)
- Potency [14]: 20.9 µM (active)
- Potency [15]: 13.2 µM (active)
- Potency [16]: 20.9 µM (active)

— PubChem BioAssay (NCATS)
